Assay results: PubChem BioAssay (NCI)
This is part of a sample that, as a whole, favours compounds with a hit. Of some 83,000 tested, about 20% had one in any assay.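 Plates (96-well) were seeded with cells, treated with compound at one concentration, and incubated for 48 hours before percent growth was determined.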 A number with no mark means an inactive call. Activity calls are given as the source filed them. The calls were made as follows: active = growth percent below 10; inactive = the rest.

Test system: MDA-MB-468 breast
Experiment: NCI-60 one-dose screen, 48 h (100 = growth as untreated, 0 = no growth, -100 = all killed)
Conditions: 10 µM unless noted

Row | Structure (SMILES) | growth
1 | CCCCn1c(=O)c(/C=C/C(=O)/C=C/c2cc3ccccc3n(CCCC)c2=O)cc2ccccc21 | -59.4% (active)
2 | CN(CCCCN(C[C@H]1Cc2ncccc2CN1)[C@H]1CCCc2cccnc21)C1CCC(F)(F)CC1 | 95.3%
3 | CCCCNc1nnc2n(Cc3ccccc3)c(=O)c3c4c(sc3n12)CCCC4 | 34.7%
4 | O=C(CCc1nc(-c2cccc(Cl)c2)no1)Nc1ccccn1 | 83.1%
5 | COC(=O)C(=Cc1ccccc1[N+](=O)[O-])C(=O)OC | 20.2%
6 | Cc1ccc(-n2nc3c(c(C#N)c2=O)CC(c2ccccc2Cl)C([N+](=O)[O-])=C3O)cc1 (stereo not drawn) | 114%
7 | CC1=CC[C@@H]2C(C)(C)[C@@H](O)CC[C@@]2(C)[C@@H]1COc1ccc2ccc(=O)oc2c1 | 42.8%
8 | CN1C(=O)N(C)C2C1NN=c1s/c(=C\c3cccnc3)c(=O)n12 (stereo not drawn) | 58.1%
9 | COc1cc(C2C3=C(COC3=O)N(CCO)c3cc4c(cc32)OCCO4)cc(OC)c1O (stereo not drawn) | -24.4% (active)
10 | O=C1c2ccccc2-c2c1c1cccnc1c(=O)n2C[C@H](O)CO | 88.4%
11 | Fc1ccc2c(CN3CCO[C@H](COc4cccc(Cl)c4)C3)c[nH]c2c1 | -38.7% (active)
12 | Cc1ncc(C(=O)Nc2ccc(CN3CCN(C)CC3)c(C(F)(F)F)c2)cc1C#Cc1cnc(N)c2ccc(C#N)cc12 | 48.2%
13 | N#Cc1c(-c2ccc(Cl)cc2)csc1NC(=O)Nc1ccc(Cl)c(C(F)(F)F)c1 | -9.61% (active)
14 | COc1ccc(-c2n[nH]nc2-c2cc3ccccc3s2)cc1O | 40.8%
15 | C[C@@H](Oc1cc(-c2cnn(C3CC4(CCCNC4)C3)c2)cnc1N)c1c(Cl)ccc(F)c1Cl (stereo partly drawn) | -39.3% (active)
16 | C=C(C)[C@@H]1CC[C@]2(C(=O)O)CC[C@]3(C)[C@H](CC[C@@H]4[C@@]5(C)CCC(N)C(C)(C)[C@@H]5CC[C@]43C)[C@@H]12 (stereo partly drawn) | -23.2% (active)
17 | Cc1nnc(NC(=O)c2nc(S(=O)(=O)Cc3ccc(F)cc3)ncc2Cl)s1 | -15.1% (active)
18 | Cc1nc2c(c(N3CCCc4ccccc43)n1)CCC2 | 8.12% (active)
